Sampled rows, rich in hits. Any-hit rate of the full collection: about 4.1%.
NALP1 inh = NALP1 inflammasome inhibitors in reconstituted yeast, colorimetric, S. cerevisiae, triplicate retest. S. cerevisiae NALP1/ASC/caspase-1 growth, X-gal OD620, 72 h. inhibition, % at 10 µM. 0.61% of 280,000 active; in the data active = inhibition mostly above about 24%, no sharp cut-off; inactive = mostly below about 32%
TIM10 inh = growth inhibitors of isogenic TIM10 control yeast, primary screen, counter-screen for tim10-1 yeast inhibitor project, luminescence, uHTS; S. cerevisiae TIM10 strain growth, BacTiter-Glo luminescence, 24 h; inhibition, % at 10 µM; 1.4% of 330,000 active; AID 463195, 2010;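 active = inhibition of 40% or more at the single tested concentration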;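 also: wild-type TIM10 isogenic control strain grown at permissive 25 °C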
tim23-1 inh = growth inhibitors of tim23-1 mutant yeast, primary screen, luminescence, uHTS; S. cerevisiae tim23-1 growth, BacTiter-Glo luminescence, 24 h; inhibition, % at 20 µM; 1.3% of 330,000 active; AID 463212, 2010;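 active = growth inhibition of the mutant yeast at or above 50%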;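 also: temperature-sensitive mutant grown at 25 °C; plate controls were DMSO-treated mutant yeast for no effect and medium wells lacking yeast for full effect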
NALP3 yeast inh = NALP3 inflammasome inhibitors in reconstituted yeast, primary screen, luminescence, uHTS; Yeast reconstituted NLRP3/ASC/caspase-1, beta-gal luminescence, 24 h; inhibition, % at 10 µM; 0.39% of 330,000 active;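 active = inhibition of 50% or more; inactive = inhibition below 50%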;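 also: plate controls were induced DMSO wells for no effect and uninduced yeast grown without galactose for full effect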
tim10-1 inh = growth inhibitors of tim10-1 mutant yeast, primary screen, luminescence, uHTS | S. cerevisiae tim10-1 ts strain growth, BacTiter-Glo, 24 h | inhibition, % at 20 µM | 2.2% of 330,000 active | AID 463190, 2010;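 active = inhibition of at least 40%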;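 also: mutant grown at 25 °C; 0% = DMSO wells with yeast and 100% = wells holding no yeast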
* hit, by the source's call; · = no result given.

SMILES	NALP1 inh	TIM10 inh	tim23-1 inh	NALP3 yeast inh	tim10-1 inh
COc1ccc(CC(=O)OC(C)CN2CCOCC2)cc1 (stereo not given)	29*	-5	-9	18	-5
O=C(CCl)Nc1ccc(N=Nc2ccccc2)cc1	78*	·	·	·	·
CCn1c(/C=C/c2ccccc2Cl)nc2ccccc2c1=O	6	11	27	11	32
O=C(Nc1nnc(Cc2ccccc2)s1)C1CCN(C(=O)c2ccco2)CC1	-1	11	18	10	20
O=C(COc1ccc(S(=O)(=O)N2CCOCC2)cc1Cl)NCC1CCCO1 (stereo not given)	6	3	-3	2	7
CN1CC[C@]23c4ccccc4N[C@H]1[C@]21CCN(C)[C@H]3Nc2ccccc21	·	-1	9	8	11
CC(=O)NN1C(=O)/C(=C\c2ccc(O)cc2)SC1=S	-3	5	11	15	1
CN1CCN(c2ccc(Cl)cc2NC(=O)CCN2C(=O)c3ccccc3C2=O)CC1	8	1	1	8	13
Cc1nnc(-c2ccc(Cl)cc2)nc1NCCN(C)C	21	2	-6	-3	5
NNC(=O)c1cn2ccccc2n1	-3	10	4	7	2
CSC(=O)NC(=O)NC(=O)c1ccc([N+](=O)[O-])cc1	14	5	5	-12	-7
COc1ccc(CCNC(=O)Cn2c(=O)n(-c3ccc(C)c(F)c3)c(=O)c3sccc32)cc1OC	10	12	3	12	-6
CCOC(=O)c1ccc(NC(=O)N2CCCCCC2)cc1	43*	5	16	28	3
O=C(Nc1nnc(Cc2ccccc2)s1)c1cccs1	-19	0	10	10	3
NC(=O)CC(NC(=O)c1cccc(Br)c1)c1ccc(NC2CCCCCCC2)c([N+](=O)[O-])c1 (stereo not given)	2	7	13	10	5
CCCOC(=O)c1c(NC(=O)CSc2nc(-c3ccco3)cc(C(F)(F)F)n2)sc(C(=O)OC)c1C	41*	9	13	16	8
CC(C)Sc1nc(N2CCOCC2)c2c(c1C#N)CC(C)(C)SC2	36*	14	29	4	22
CCc1ccc(Cn2nnc(C(=O)Nc3ccc(OC)cc3OC)c2N)cc1	45*	4	15	4	16
Cc1cccc(NC(=O)c2ccc(COc3ccccc3)o2)n1	13	4	21	22	14
COc1ccc(Cc2noc(CN(C)CCN3CCc4ccccc4C3)n2)cc1OC	29*	2	-1	-8	11
CC(C)(C)c1cc(C(=O)O)c(CN2CCCCC2)o1	38*	3	11	7	8
Cc1ccc(S(=O)(=O)Nc2ccc(Cl)cn2)cc1C	1	2	36	11	9
O=C(COc1ccc(S(=O)(=O)N2CCCC2)cc1)NCc1ccccn1	1	10	7	6	-12
Cc1cccc2c1[nH]c1nc(N/N=C\c3ccco3)nnc12	24	18	7	10	24
Cc1ccc(N2C(=O)CC(SCC(=O)Nc3ccc(S(N)(=O)=O)cc3)C2=O)cc1 (stereo not given)	-5	1	24	29	29
SMILES	NALP1 inh	TIM10 inh	tim23-1 inh	NALP3 yeast inh	tim10-1 inh
CC1(c2ccccc2)NC(=O)N(CC(=O)N2CCOCC2)C1=O (stereo not given)	36*	2	-1	-6	8
CCCN(CCC)S(=O)(=O)c1ccc(C(=O)Nc2nnc(-c3cccc(OC)c3)o2)cc1	28	7	7	6	36
COC(=O)CC(N)c1ccc(OC)c2ccccc12 (stereo not given)	36*	-24	-5	25	13
COc1ccc(-c2cc(-c3ccc(O)cc3)nc(N)c2C#N)cc1	4	14	49	28	30
Nc1[nH]n2c(=O)cc(-c3ccccc3)nc2c1N=Nc1ccc2c(c1)OCO2	42*	9	3	30	17
CSc1ccc(/C=C/C(=O)c2ccc(NC(C)=O)cc2)cc1	53*	24	17	22	16
NC(=O)c1sc2nc3c(c(-c4ccco4)c2c1N)CCC3	0	8	24	9	38
O=C(Nc1ccc(C2=NCCN2)cc1)c1ccc(C(=O)Nc2ccc(C3=NCCN3)cc2)c([N+](=O)[O-])c1	35*	-90	-354	19	-10
Cc1c(C(=O)C(=O)N2CCN(C)CC2)c2ccccc2n1C	10	-12	2	-2	7
